EWS-Fli block: inhibitors of EWS/Fli oncoprotein transcriptional activity; A673 NR0B1-luciferase reporter, viability-normalised; inhibition, % at 12.6 µM; 350,000 tested, 0.67% active; AID 651661;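 active = mean inhibition of at least 50% after viability correction, with every replicate also passing that limit; inconclusive = mean reaches 50% but only one of two replicates passes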;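 also: firefly luciferase signal divided by Alamar Blue viability fluorescence both relative to DMSO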
TWEAK-Fn14 inh: TWEAK-Fn14 signaling inhibition; TWEAK-stimulated Fn14 reporter cells, luciferase luminescence, 8 h; inhibition, % at 10 µM; 360,000 tested, 2% active; AID 1159606; in the data active = inhibition above about 50%
EBV LMP1 NFkB: inhibitors of Epstein-Barr LMP1-induced NF-kappaB reporter. LMP1-induced NF-kappaB luciferase reporter cells, luminescence. inhibition, % at 12.5 µM. 350,000 tested, 0.69% active. AID 504558; in the data active = inhibition above about 41%; inconclusive = no clear call, values can overlap the other calls;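 also: 0% = neutral control wells and 100% = reference inhibitor control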
TROY signal inh: TROY signaling inhibition; Q293 LMP1-TROYcd NF-kB luciferase reporter, 4 h; inhibition, % at 10 µM; 360,000 tested, 0.98% active;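 active = compounds whose plate-normalised and pattern-corrected inhibition of the luciferase reporter signal at the single screening dose is 50% or more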
LGR2 antag: inhibitors of bursicon-induced Drosophila LGR2 receptor cAMP signaling | inhibition, % at 9.99 µM | AID 720647 | 380,000 tested, 0.35% active | HEK293 LGR2, CRE-luciferase, bursicon-stimulated, 4 h;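 active = drop in luminescence signal, shown as inhibition above about 50% in the replicate tests, limit read from the data, passing the limit was not always enough; inconclusive = probably only some replicates passing the limit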;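 also: agonist challenge used bursicon conditioned medium at about half maximal strength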
Numbers without * were called inactive; ? = inconclusive; / = not tested or not shown. Most compounds without a hit are left out; they make up all but 2.5% or so of the library.

SMILES	EWS-Fli block	TWEAK-Fn14 inh	EBV LMP1 NFkB	TROY signal inh	LGR2 antag
COc1ccc(C2c3cc4c(cc3OC(N3CCOCC3)C2C)OCO4)c(OC)c1 (configuration not stated)	60*	10	1	26	22
CCCNC(=O)C[C@@H]1CC[C@@H]2[C@@H](COc3ccc(NC(=O)Nc4ccccc4)cc3C(=O)N2C)O1	-1	/	/	/	-5
O=C(CSc1ncnc2ccccc12)Nc1ccc2c(c1)OCO2	-3	65*	2	-14	-37
COc1ccc(-n2ncc3c(N4CCCCC4)ncnc32)cc1	/	104*	76*	86*	/
Cc1[nH]c2ccccc2c1/C=C/c1nc2ccccc2c(=O)n1CCO	0	13	-27	55*	35
CN(C)CCCN(Cc1cc2cc3c(cc2[nH]c1=O)OCO3)C(=S)Nc1cccc(Cl)c1	10	28	4	51*	/
C=CCOC(=O)[C@H]1[C@@H]2C(=O)O[C@@H](c3ccccc3)[C@@H](c3ccccc3)N2[C@@H](c2ccc(OCCOC(=O)[C@H]3C[C@H]4C(=O)N[C@@H](Cc5ccccc5)C(=O)N4[C@H]3c3ccc(O)cc3)cc2)[C@]12C(=O)Nc1ccc(I)cc12	7	/	/	/	/
COc1cc(O)c(C(=O)/C=C/c2ccccc2)c(OC)c1	10	74*	-2	-9	3
C[C@H]1CCCCO[C@@H](CN(C)C(=O)C2CCCCC2)[C@@H](C)CN([C@@H](C)CO)C(=O)c2cc(NC(=O)CCC(F)(F)F)ccc2O1	4	/	/	/	3
CCOC(=O)C(=O)/C(C#N)=C/Nc1ccccc1	/	-7	-1	-30	/
O=C(COC(=O)c1ccc(S(=O)(=O)NCc2ccco2)cc1)Nc1ccc(Cl)cn1	-3	22	59*	-4	10
Cc1cc(C)c2ccc(N)nc2c1O	/	69*	2	9	/
O=C(Nc1ccccc1C(F)(F)F)N1CCC(N2CCCCC2)CC1	/	84*	7	/	/
CCCC(=O)NC(c1ccccc1Cl)c1ccc2cccnc2c1O (configuration not stated)	23	4	66*	2	24
Cc1noc(C)c1NC(=O)Nc1ccc2c(c1)C(=O)N([C@@H](C)CO)C[C@@H](C)[C@@H](CN(C)S(=O)(=O)c1ccc(F)cc1)OCCCC[C@H](C)O2	3	/	/	/	-20
CCOC(=O)c1[nH]c2ccc(Cl)cc2c1-c1ccccc1	/	7	26	3	/
O=C(NC1=NCCS1)c1ccc(OCC2CCCO2)cc1 (configuration not stated)	/	39	6	-16	/
O=C(Nc1ccc2c(c1)OCCO2)C1CCCN1C(=O)Nc1ccc(F)cc1 (configuration not stated)	7	59*	-1	32	4
COC(=O)C(CC#Cc1ccc2c(c1)[C@]1(C(=O)N2)[C@H](c2ccccc2OCCO)N2[C@H](c3ccccc3)[C@H](c3ccccc3)OC(=O)[C@H]2[C@@H]1C(=O)N1CCN(c2ncccn2)CC1)C(=O)OC	60*	/	/	/	/
Cc1cccc(-c2ccc([C@@H]3[C@@H](CO)N4C(=O)CN(C(=O)NC5CCCCC5)C[C@H]34)cc2)c1	4	/	/	/	0
COc1ccc2nc(C)cc(Nc3ccc(N4CCN(C)CC4)cc3)c2c1	80*	-50	-9	-112	-12
C[C@@H]1CN([C@@H](C)CO)S(=O)(=O)c2ccc(C#CCN(C)C)cc2O[C@H]1CN(C)Cc1ccccc1	5	/	/	/	-8
CSc1nc2ccc(S(=O)(=O)N3CCCC3)cc2s1	/	-8	-4	27	-20
COc1cc(OC)c(OC)cc1/C=C/C(=O)c1ccc(NS(=O)(=O)c2ccc(C)cc2)cc1	/	62*	11	36	25
O=C(Nc1ncc([N+](=O)[O-])s1)c1cccs1	-21	47	-3	-16	18
SMILES	EWS-Fli block	TWEAK-Fn14 inh	EBV LMP1 NFkB	TROY signal inh	LGR2 antag
C(=N\N1CCN(C2c3ccccc3-c3ccccc32)CC1)/c1ccccn1	/	4	-1	-12	/
COC(=O)c1ccc(Nc2cc(C)nc3ccc(C)cc23)cc1	19	-16	1	-25	74*
COc1ccccc1C1c2ccc3ccccc3c2Oc2ncn(CCN(C)C)c(=N)c21 (configuration not stated)	23	-8	48*	-6	-6
CC(=O)C(=Cc1cccc(C#N)c1)C(=O)c1ccccc1	8	77*	/	-12	47
Cc1ccc(Cc2cnc(NC(=O)c3ccco3)s2)cc1	/	58*	-10	35	/
Nc1c(C(=O)Nc2nccs2)sc2nc(-c3cccs3)cc(C(F)(F)F)c12	/	-10	-3	-5	/
O=c1[nH]c2c(=O)[nH]cnc2nc1-c1ccccc1	8	-16	-1	-6	-7
COc1ccc(C(=O)Nc2ccc3c(c2)C(=O)N(C)C[C@H](OC)[C@@H](C)CN(C)[C@H](C)CO3)cc1	-10	/	/	/	4
CC(=O)N1CCN(c2ccc(NC(=O)c3ccc(C(C)(C)C)cc3)cc2)CC1	/	20	3	52*	-11
Cc1cccc(NC(=O)/C=C/c2ccc([N+](=O)[O-])s2)c1	68*	85*	88*	-39	-3
O=C(CC1CC1)N1CC2(C1)[C@@H](c1ccccc1)[C@H](CO)N2CC1CCOCC1	-3	/	/	/	10
CCOc1ccccc1OCCCC(=O)N1CCN(S(=O)(=O)c2ccc(Cl)cc2)CC1	0	0	70*	4	-3
C[C@H](CO)N1C[C@H](C)[C@H](CN(C)Cc2ccc3c(c2)OCO3)OCCCC[C@H](C)Oc2ccc(NS(=O)(=O)c3cccs3)cc2C1=O	5	/	/	/	-1
COc1ccc(NC(=O)Nc2ccc3c(c2)CC(=O)N([C@H](C)CO)C[C@H](C)[C@@H](CN(C)S(C)(=O)=O)O3)cc1	5	/	/	/	19
CC(/C=C1\SC(=S)N(CC(=O)O)C1=O)=C\c1ccccc1	6	-2	-8	-32	8
O=S(=O)(CCSc1ccccn1)c1nc2ccccc2s1	26	61*	-1	34	39
COc1ccc2c3c(n(C)c2c1)[C@@H](CO)N(Cc1ccccc1Cl)CC31CCN(C(=O)CN(C)C)CC1	0	/	/	/	9
CCOC(=O)NCc1ccc(CNC(=O)OCC)cc1	/	73*	2	/	/
O=C(CN1C(=O)C2C3C=CC(C3)C2C1=O)Nc1ccc(F)cc1 (configuration not stated)	-7	-4	-6	1	7
CC(C)C(=O)N1CCN(c2ccc(NC(=O)c3ccc([N+](=O)[O-])o3)cc2Cl)CC1	61*	18	-37	25	18
COc1ccc(N=Cc2c(O)c3ccccc3oc2=O)cc1	4	5	-6	27	-21
CCCNC(=O)N1[C@H](CO)[C@H](c2ccc(C3=CCCC3)cc2)[C@H]1CNC(C)=O	1	/	/	/	9
FC(F)(F)c1cccc(-c2nc3nc(Cl)c(Cl)nc3[nH]2)c1	/	64*	19	34	16
COc1ccc(C(=O)Nc2ccc3nc(N4CCOCC4)sc3c2)cc1OC	1	-12	-2	29	-3
CC(=O)c1ccc(N2CCN(c3ccnc4cc(Cl)ccc34)CC2)cc1	6	25	47*	4	6
COc1cccc2c1-c1c(O)cccc1C2=O	-13	7	-1	1	6
COc1ccc(S(=O)(=O)Nc2cccc3c2O[C@H](CN(C)Cc2ccc(C(=O)O)cc2)[C@H](C)CN([C@H](C)CO)C3=O)cc1	-10	/	/	/	6
O=C(Cc1ccc(Cl)cc1)c1c[nH]c(C(=O)NCc2cccnc2)c1	66*	43	-8	12	6
CCCCN(C)C(=O)CCC(=O)NNc1nc2ccccc2c2nc(C)nn12	-3	76*	4	-6	0

Screening results: PubChem BioAssay, several laboratories
